# Most compounds without a hit are left out; they make up all but 11% or so of the library.
# IMPase cell inh: membrane-permeable compound that blocks inositol monophosphatase; CHO-M1 cells, IP1 accumulation, HTRF TR-FRET ratio; inhibition (IP1 accumulation), % at 46.1 µM; 120,000 tested, under 10 active; active = well fitted curve in the direction sought with a large enough effect in the signal ratio, not every such curve was filed as active; inconclusive = small, poorly fitted or top-dose-only effect, or a change in a side signal; inactive = no such curve, though single readings can be large or run the other way; the % refers to the signal ratio;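 note: cells stimulated with carbachol in lithium chloride buffer; higher means more IMPase inhibition seen as more IP1 and lower FRET ratio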
#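 Seeded CHO-M1 cells were dosed with compound at up to 46 uM, stimulated with carbachol for 30 min, then lysed in IP-One detection reagents. Higher IP1 lowers the TR-FRET signal.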
# NPSR antagonist: antagonists of human neuropeptide S receptor cAMP signaling. 1% of 220,000 active. Q6W5P4. Potency, µM (doses to about 38.3 µM), actives largely listed as inhibitors. CHO-NPSR cells, cAMP TR-FRET, antagonist mode; active = well fitted curve in the direction sought with a large enough effect; inconclusive = small, poorly fitted or top-dose-only effect, or another doubt; inactive = no such curve, though single readings can be large; an effect the other way counts as inactive or inconclusive; note: nearly all actives have a fitted effect of over 50% in size
# IMPase Li inh: membrane-permeable IMPase blocker, potentiated with lithium. CHO-M1 cells, IP1 TR-FRET (IP-One), carbachol + lithium. Potency, µM (series often up to 59.4 µM), usual class: inhibitors. 0.35% of 210,000 active; active = well fitted curve in the direction sought with a large enough effect; inconclusive = small, poorly fitted or top-dose-only effect, or another doubt; inactive = no such curve, though single readings can be large; an effect the other way counts as inactive or inconclusive;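 note: IP1 builds up when IMPase is blocked and the TR-FRET signal falls; nearly all actives have a fitted effect of over 50% in size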
#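 Readout is a homogeneous TR-FRET IP1 immunoassay (Ex 320, Em 665 and 620), where raised cytosolic IP1 lowers signal. Cells were CHO-M1 treated 30 min at 37C with test compounds plus a little lithium; AC50 values came from Hill-equation fitting.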
# PNC assembly inh: inhibitors of perinucleolar compartment assembly | PC3M PTB-GFP, PNC prevalence imaging, 16 h; stronger effect = lower value | activity change (PNC), negative = inhibition, % at 10 µM | 3.1% of 140,000 active;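 active = readout at or below -70, meaning at least 70% loss of cells showing the perinucleolar compartment, a nuclear body marking cancer cells; inconclusive = readout between -30 and a set limit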
#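 PC3M cells stably expressing PTB-GFP, 750–1000 cells/well, treated 16 h at 37 °C with compound (23 nl of library stock), in duplicate. After paraformaldehyde fixation and Hoechst stain, imaged at 20x; PNC prevalence scored by image analysis.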
# HPGD inh: blocks human HPGD enzyme activity. P15428. purified HPGD, NADH fluorescence kinetic, PGE2 substrate. Potency, µM, usual class: inhibitors. 4.3% of 150,000 active
# Target sequence (P15428 whole entry, looked up): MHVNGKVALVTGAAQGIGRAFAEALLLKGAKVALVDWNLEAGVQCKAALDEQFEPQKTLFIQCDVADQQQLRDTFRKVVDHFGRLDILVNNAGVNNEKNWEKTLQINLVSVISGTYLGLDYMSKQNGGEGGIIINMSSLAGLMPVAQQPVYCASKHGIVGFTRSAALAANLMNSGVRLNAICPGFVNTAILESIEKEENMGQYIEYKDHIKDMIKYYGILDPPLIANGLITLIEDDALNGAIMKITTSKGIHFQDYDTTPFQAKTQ
#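 NADH formation kinetics: reaction with 30 uM PGE2 and 1 mM NAD+ (final), 20 nM enzyme, Tris-HCl pH 8 with Tween 20, after 15 min compound preincubation at room temperature. Fluorescence change, last versus first of five reads.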
# ALDH1A1 inh: blocks purified human ALDH1A1 activity; Potency, µM (doses to about 75.3 µM), hits mostly inhibitors; Purified ALDH1A1, NADH fluorescence, propionaldehyde substrate; 7.3% of 220,000 active
# Target sequence (P00352 whole entry, looked up): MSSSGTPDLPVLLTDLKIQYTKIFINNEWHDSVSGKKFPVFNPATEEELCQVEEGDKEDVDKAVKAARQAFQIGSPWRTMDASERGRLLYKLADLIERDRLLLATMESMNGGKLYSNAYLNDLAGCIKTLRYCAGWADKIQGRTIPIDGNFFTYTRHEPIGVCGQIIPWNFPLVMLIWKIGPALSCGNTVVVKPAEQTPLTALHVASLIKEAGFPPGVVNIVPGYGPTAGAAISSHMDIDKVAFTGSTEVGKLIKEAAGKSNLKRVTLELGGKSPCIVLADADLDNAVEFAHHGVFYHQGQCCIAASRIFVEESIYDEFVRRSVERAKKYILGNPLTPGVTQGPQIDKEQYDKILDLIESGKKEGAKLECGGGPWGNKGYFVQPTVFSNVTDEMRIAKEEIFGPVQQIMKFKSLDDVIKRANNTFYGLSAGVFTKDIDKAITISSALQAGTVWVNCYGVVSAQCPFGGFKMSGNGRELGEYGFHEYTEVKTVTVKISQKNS
# HPGD inh cf: confirmation of human HPGD inhibitors. 90% of 90 active. AID 2429. shares compounds with HPGD inh. recombinant HPGD, NADH fluorescence, PGE2 substrate. Potency, µM (doses to about 57.1 µM), hits mostly inhibitors; calls by dose curve
# A number is an active result; 0 = inactive; ? = inconclusive; - = no result given; ! = not active in a repeat; [ ] = remark or other dose. Unless noted, calls come from the whole dose curve; as a rule, active = well fitted inhibition curve with a large enough effect (not every such curve was filed as active); inconclusive = small, poorly fitted or top-dose-only effect, or another doubt; inactive = no such curve, though single readings can be large or run the other way.
SMILES,IMPase cell inh,NPSR antagonist,IMPase Li inh,PNC assembly inh,HPGD inh,ALDH1A1 inh,HPGD inh cf
Cc1ccc(/C=C2\SC(=S)N(c3cccnc3)C2=O)o1,-,0,-,-,-,-,-
COc1ccc(OC)c(/C=C2\SC(=S)N(N3CCOCC3)C2=O)c1,-,0,-,-,-,?,-
CC(C)c1ccc(NC(=O)C2CC(=O)N(C(C)C)C2)cc1 (centres undefined),0,0,0,0,0,0,-
O=C(CCc1ccc(Oc2cc([N+](=O)[O-])cc([N+](=O)[O-])c2)cc1)N1CCCCCC1,0,?,0,0,0.89µM,13µM,0.4µM
O=C(c1ccc2c(=O)n(Cc3ccc4c(c3)OCO4)c(=S)[nH]c2c1)N1CCCCC1,0,0,?,?,0.4µM,0,?
O=C(CCCN1C(=O)c2cccc3cccc(c23)C1=O)N1CCN(c2ccccn2)CC1,-,0,0,0,0,0,-
O=c1c2ccccc2sn1-c1cc(S(=O)(=O)N2CCOCC2)ccc1N1CCCC1,0,0,0,-108,0.22µM,0.022µM,2.5µM
COC(=O)CNC(=O)COC(=O)c1ccc(Cl)nc1,-,0,0,-,-,0,-
Fc1cccc(-n2c(-c3cccs3)nc3nc4ccccc4nc32)c1,-,0,-,-,-,-,-
Cc1ccc(NC(=O)/C(CN(C)C)=N\O)cc1,0,0,0,?,0,0,-
O=c1[nH]c2ccc(S(=O)(=O)Nc3ccc(-c4nnc5n4CCCCC5)cc3)cc2o1,0,0,0,?,0.2µM,0,0.13µM
COCc1cc(Sc2c(Cl)cccc2Cl)nc(-c2ccccc2)n1,0,0,0,0,0,0,-
O=C(Cc1ccc(Nc2nc(=S)[nH]c3ccccc23)cc1)NC1CCCCC1,-,0,0,-,-,0,-
Cc1cc(-c2nnc3n2CCCCC3)c(C)n1-c1ccccc1,0,0,0,?,0.16µM,?,0.089µM
O=C(CSc1nc2ccccc2o1)N1CCN(C(=O)c2ccco2)CC1,0,0,0,0,0,12.6µM,-
CCCCNCC,-,-,0,-,0,0,-
COc1ccc2cc(C(=O)N3CCCCCC3)sc(=O)c2c1OC,0,0,0,0,0.13µM,8.9µM,0.25µM
O=c1[nH]c(SCc2ccccc2Cl)nc2c1CCC2,0,0,0,-101,1µM,0,2.2µM
COc1ccc(S(=O)(=O)N(C)c2ccc(C(=O)N3CCC(C(N)=O)CC3)cc2)cc1,0,0,0,0,0,0,0
CC1=CCC2C(=O)N(c3ccc(C(=O)N4CCCCCC4)cc3)C(=O)C2C1 (centres undefined),0,0,0,0,1.4µM,?,0.79µM
CCN(CC)c1ccc(N=Cc2cc(Br)ccc2O)cc1,-,0,0,-,-,7.94µM,-
CNC(=O)/C(C#N)=c1\s/c(=C/C(=O)OC)c(=O)n1-c1ccccc1,0,0,0,0,0,0,-
Cc1cccnc1NC(=S)NCc1ccco1,-,0,0,-,-,13µM,-
O=C(c1ccc(N2C(=O)C3CC=C(Cl)CC3C2=O)cc1)N1CCCCC1 (centres undefined),0,0,0,0,0.5µM,18µM,0.25µM
CCN(CC)S(=O)(=O)c1ccc(C(=O)OCC(=O)Nc2sc3c(c2C#N)CCCCC3)cc1,-,0,0,0,0,?,-
SMILES,IMPase cell inh,NPSR antagonist,IMPase Li inh,PNC assembly inh,HPGD inh,ALDH1A1 inh,HPGD inh cf
Cc1cccc(-n2cnc3cc(C(=O)N4CCCCC4)ccc32)c1,0,0,0,0,0.071µM,4µM,0.056µM
CCCCC(=O)Nc1ccnc(-c2cccnc2)n1,0,0,0,0,0,0,-
COCCNC(=O)c1nc2c(nnn2Cc2cc(C)ccc2C)c(=O)[nH]1,0,?,0,?,0.2µM,?,0.71µM
CCc1ccccc1NC(=S)N(Cc1cccnc1)Cc1ccco1,-,0,0,?,0,0,-
Cc1ccc(C)c(Cn2nnc3c(=O)[nH]c(C(=O)NCC4CCCO4)nc32)c1 (centres undefined),0,0,0,0,1.3µM,0,0.4µM
CCOC(=O)CCCCC(=O)c1[nH]c(=O)[nH]c1CSCCO,0,0,0,0,0,0,-
COc1ccc(CC(=O)N2CC3(C)CC2CC(C)(C)C3)cc1 (centres undefined),0,0,0,0,0,?,-
CN(C)C(=O)c1ccc(-c2nc(N(C)C)c3ccccc3n2)cc1,-,-,0,-,0.32µM,?,2.5µM
CCc1oc2ccccc2c1C(=O)c1cc(Br)c(O)c(Br)c1,0,0,0,0,17.8µM!,0[13.5 µM],-
CC1CCCN(C(=O)c2ccc(COc3ccccc3Br)cc2)C1 (centres undefined),0,?,0,0,0.089µM,25µM,0.13µM
COCCN(C(=O)C1CCCC1)c1c(N)n(Cc2ccccc2)c(=O)[nH]c1=O,-,0,0,-,-,0,-
CCOC(=O)CN1C(=O)N[C@@H](c2ccccc2)C(C(C)=O)=C1C,-,0,0,0,0,0,-
COC(=O)c1cc(S(=O)(=O)n2nc(C)cc2C)c(Cl)cc1Cl,0,0,0,?,0,0,-
COc1ccc(-c2cnnc(N/N=C/C(C)=C/c3ccccc3)n2)cc1,0,0,0,0,0,0,-
Cc1ccc(-c2n[nH]c(=S)n2/N=C/c2c(C)nn(-c3ccccc3)c2C)cc1,0,0,0,0,1.1µM,0,0.5µM
Cc1ccc2nc(C(O)C(O)c3nc4ccc(C)cc4[nH]3)[nH]c2c1 (centres undefined),?,0,0,0,?,?,-
CCOC(=O)c1c(C)[nH]c2ccc(O)cc12,0,0,0,0,0,0,-
O=C(C1=C(O)C(=O)N(Cc2ccccc2)C1c1ccncc1)c1ccco1 (centres undefined),0,0,0,0,0,?,-
COc1ccc(N2CCN(C(=O)c3ccc(CSc4ccccc4)cc3)CC2)cc1,-,0,0,0,0,0,0
COc1ccc(/C=C/C(=O)Nc2ccc(C)cc2)cc1,0,-,-,-,-,-,-
CC(=O)Nc1ccc(NC(=O)Cn2cc3c(n2)CCC(C)C3)cc1 (centres undefined),0,0,0,?,0,?,-
CN(C)C(=O)c1ccc(-c2nc(NCc3ccccc3)c3ccccc3n2)cc1,-,-,0,-,?,0,14µM
COCCNC(=O)c1cc2oc3ccccc3c2n1C,0,0,0,0,1.4µM,?,1.6µM
Cc1cccc(Cc2cnc(NC(=O)CN3C(=O)/C(=C/c4ccccc4)SC3=S)s2)c1,0,0,0,?,0,0,-
CCOC(=O)c1sc(NC(=O)CSc2n[nH]c(-c3ccccc3)n2)c(C#N)c1C,0,0,0,0,1µM,2.8µM,1.1µM
Cc1ccc(C(=O)c2ccc(N3CCOCC3)c(F)c2)cc1,0,0,0,0,28µM,?,-
O=C(c1ccc(N2C(=O)C3CCCCC3C2=O)cc1)N1CCCCC1 (centres undefined),-,0,0,0,1µM,?,0.56µM
Cc1ccc(C(=O)CSc2nnnn2-c2ccccc2)o1,-,0,0,-,-,3.5µM,-

# From PubChem BioAssay
